Source: PubChem (National Center for Advancing Translational Sciences (NCATS))
D1 antagonist: Antagonist of Human D 1 Dopamine Receptor: qHTS; D(1A) dopamine receptor (Homo sapiens), P21728; HEK293 TREx D1 cells, calcium flux, dopamine EC80; hits give low values; activity change, negative = inhibition, % at 10 µM; 360,000 tested, 3.2% active; AID 504652, 2011; in the data active = activity change below about -30%; note: % is set by controls: 0 for no effect and ±100 for the full control effect
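Using tetracycline-induced force-coupled D1 Hek293 cells and a calcium dye, signals were followed for 180 s after compound, then for 180 s after EC80 dopamine, to detect inhibitors.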
TRHR PAM: qHTS for Small Molecule Agonists and Allosteric Enhancers of Human TRH Receptor: Primary Screen for Enhancers; Thyrotropin-releasing hormone receptor (Homo sapiens), P34981; TRHR cells, fluo-8 calcium fluorescence, EC20 TRH enhancement; enhancement, % at 2 µM; 360,000 tested, 0.66% active; AID 493056, 2011; in the data active = enhancement above about 30%; note: 0% is about no effect
Target sequence (P34981 whole entry, looked up): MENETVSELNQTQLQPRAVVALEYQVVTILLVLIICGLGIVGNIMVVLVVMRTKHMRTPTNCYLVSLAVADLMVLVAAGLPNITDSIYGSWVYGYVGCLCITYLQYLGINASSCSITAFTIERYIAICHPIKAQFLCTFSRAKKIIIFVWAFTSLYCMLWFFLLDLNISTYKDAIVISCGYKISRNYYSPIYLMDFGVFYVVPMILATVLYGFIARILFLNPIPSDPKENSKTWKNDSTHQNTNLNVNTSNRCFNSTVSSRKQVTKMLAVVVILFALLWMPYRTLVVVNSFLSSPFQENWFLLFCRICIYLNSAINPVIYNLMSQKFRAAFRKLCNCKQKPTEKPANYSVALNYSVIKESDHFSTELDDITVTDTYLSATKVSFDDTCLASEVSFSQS
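TRHR-expressing cells loaded with fluo-8 calcium dye were read kinetically (ex 480/em 530) during compound addition, then stimulated with an EC20 of TRH (10 nM final). Enhancement of the Gq-mediated intracellular calcium response was scored.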
TRHR agonist: qHTS for Small Molecule Agonists and Allosteric Enhancers of Human TRH Receptor: Primary Screen for Agonists; Thyrotropin-releasing hormone receptor (Homo sapiens), P34981; TRHR cells, calcium flux fluo-8, FDSS agonist mode; activation, % at 2 µM; 360,000 tested, 0.18% active; note: 0% is about no effect
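TRHR-expressing cells loaded with fluo-8 calcium dye; 23 nL library compound pin-transferred, kinetic FDSS fluorescence (Ex 480/Em 530) recorded about 180 s for agonist-induced calcium release, before a 10 nM TRH EC20 addition for potentiator mode.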
D1 ag: Allosteric Agonists of the Human D1 Dopamine Receptor: qHTS | activation, % at 2 µM | HEK293 T-REx D1 cells, calcium flux, agonist mode | 360,000 tested, 1% active; note: 0% is about no effect
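Agonism was scored from calcium flux recorded over 180 s (1 read/s) after pintool compound addition, following a 10-cycle baseline. Cells were inducible force-coupled HEK293 TREx D1, plated overnight at 30 C and loaded with no-wash calcium dye.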
D1 PAM: Potentiators of Human D1 Dopamine Receptor: qHTS | 360,000 tested, 0.036% active | HEK293 TREx D1 cells, calcium flux, dopamine EC20 potentiation | potentiation, % at 10 µM; in the data active = potentiation above about 30%; note: 0% is about no effect
An asterisk follows results filed as active; ! = not active in a repeat. Only some compounds are listed: those with a hit (about 4.6% of all), similar ones and a draw of the others. Cut-off read from the data, not from the text of the source, unless noted: active = activation above about 30%; inactive = the rest.

What do the screens show for `CN1C2CCC1CC(NC(=O)c1ccc(Cl)cc1)C2` (centres undefined)?
D1 antagonist: -32*; TRHR PAM: 4; TRHR agonist: 3; D1 ag: 30; D1 PAM: 3

What do the screens show for `COc1cccc(CNC(=O)C2CCN(c3ncnc4c3nc3n4CCCCC3)CC2)c1`?
D1 antagonist: 5; TRHR PAM: 0; TRHR agonist: -1; D1 ag: 0; D1 PAM: -3

How did COc1ccc(-c2cc3nc(C)c(CCC(=O)N4CCN(c5cccc(Cl)c5)CC4)c(C)n3n2)c(OC)c1 do in these assays?
D1 antagonist: 0; TRHR PAM: 4; TRHR agonist: 0; D1 ag: 3; D1 PAM: -3

How did NC(=O)CC(NC(=O)Cc1ccc(Br)cc1)c1ccc(NCCN2CCCC2)c([N+](=O)[O-])c1 (centres undefined) do in these assays?
D1 antagonist: -1; TRHR PAM: 2; TRHR agonist: 0; D1 ag: 0; D1 PAM: -3

Results for COc1ccc(-n2c(SCC(=O)Nc3cccc(C)c3C)nc3c([nH]c4ccccc43)c2=O)cc1 ?
D1 antagonist: 1; TRHR PAM: 2; TRHR agonist: 0; D1 ag: 1; D1 PAM: -2

What do the screens show for `Cc1csc(NC(=O)c2cc(-c3ccco3)nc3ccccc23)n1`?
D1 antagonist: -31*; TRHR PAM: 6; TRHR agonist: -2; D1 ag: -1; D1 PAM: -6

Results for COc1ccccc1NS(=O)(=O)c1cccc(NC(=O)Nc2ccccc2)c1 ?
D1 antagonist: -33*; TRHR PAM: -5; TRHR agonist: -1; D1 ag: 8; D1 PAM: -13

Results for CCOC(=O)C1=C(C)N(c2ccc(Cl)cc2)C(=O)NC1c1cccc([N+](=O)[O-])c1 (centres undefined) ?
D1 antagonist: 1; TRHR PAM: -4; TRHR agonist: -1; D1 ag: 0; D1 PAM: 1

How did COc1ccc(OC)c(C(=O)COC(=O)CN2C(=O)NC3(CCCCC3C)C2=O)c1 (centres undefined) do in these assays?
D1 antagonist: 3; TRHR PAM: 33*; TRHR agonist: 0; D1 ag: 1; D1 PAM: -4

What do the screens show for `CCc1ccc(NC(=O)CCS(=O)(=O)c2ccc3c(c2)oc(=O)n3C)cc1`?
D1 antagonist: -37*; TRHR PAM: 10; TRHR agonist: 0; D1 ag: -1; D1 PAM: -6

Results for Cc1cccc(C)c1NC(=O)c1ccc2c(c1)N(Cc1cccc(Cl)c1)C(=O)c1ccccc1S2=O (centres undefined) ?
D1 antagonist: 6; TRHR PAM: 33*; TRHR agonist: -2; D1 ag: 14; D1 PAM: -5

Results for COc1cc(Cl)c(C)cc1NC(=O)c1cc2c(Cl)nc3ccc(C)cc3c2s1 ?
D1 antagonist: -6; TRHR PAM: 6; TRHR agonist: 1; D1 ag: 1; D1 PAM: -1

What do the screens show for `Cn1c(=O)c(=O)n(C)c2cc(C(=O)NCc3ccccc3Cl)ccc21`?
D1 antagonist: 3; TRHR PAM: 13; TRHR agonist: 0; D1 ag: 1; D1 PAM: -3

Results for CCOC(=O)c1c(C)[nH]c(C(=O)N(C)Cc2cccc(OC)c2OC)c1C ?
D1 antagonist: 2; TRHR PAM: 4; TRHR agonist: -1; D1 ag: 38*; D1 PAM: -7

How did Cc1cc(NC(=O)CSc2nnc(NC(=O)C3CC(=O)N(c4ccccc4C)C3)s2)no1 (centres undefined) do in these assays?
D1 antagonist: 9; TRHR PAM: 0; TRHR agonist: 0; D1 ag: 2; D1 PAM: 10

How did COc1cc(-c2nc3nc[nH]n3c2Nc2ccc(C(C)C)cc2)ccc1O do in these assays?
D1 antagonist: 0; TRHR PAM: -1; TRHR agonist: 0; D1 ag: 9; D1 PAM: 0

What do the screens show for `Cc1nc2scc(C)n2c(=O)c1S(=O)(=O)N1CCN(c2ccccc2)CC1`?
D1 antagonist: -4; TRHR PAM: -1; TRHR agonist: 0; D1 ag: -4; D1 PAM: -3

What do the screens show for `CCOc1ccc2ncc3c(-c4ccccc4)nn(CC(=O)Nc4cccc(F)c4)c3c2c1`?
D1 antagonist: 1; TRHR PAM: 8; TRHR agonist: 1; D1 ag: 1; D1 PAM: -4

How did Cc1ccc(NC(=O)Cc2noc3ccccc23)nc1 do in these assays?
D1 antagonist: -32*; TRHR PAM: 27; TRHR agonist: 1; D1 ag: 2; D1 PAM: 0

What do the screens show for `COc1ccccc1C(=O)Nc1ccc(C(=O)N2CCCC2)cc1`?
D1 antagonist: -71*; TRHR PAM: -4; TRHR agonist: 0; D1 ag: -3; D1 PAM: -10

How did Cc1[nH]n(-c2ccc([N+](=O)[O-])cc2)c(=O)c1C=NCCc1c[nH]c2ccccc12 do in these assays?
D1 antagonist: -36*; TRHR PAM: -7; TRHR agonist: 0; D1 ag: -1; D1 PAM: -7

Results for Cc1c(Cl)cccc1NS(=O)(=O)c1ccc2[nH]cc(C(=O)NC3CCCC3)c(=O)c2c1 ?
D1 antagonist: -12; TRHR PAM: -4; TRHR agonist: 1; D1 ag: 1; D1 PAM: 7

Results for Cc1nc2ccccn2c1C(=O)NC1CCCc2ccccc21 (centres undefined) ?
D1 antagonist: -34*; TRHR PAM: 3; TRHR agonist: -2; D1 ag: 6; D1 PAM: -7

How did O=C(O)CC1(CC(=O)Nc2ccc3ccccc3c2)CCCCC1 do in these assays?
D1 antagonist: 12; TRHR PAM: 0; TRHR agonist: 0; D1 ag: 1; D1 PAM: -5

How did COc1ccc(N2CCN(Cc3nc4c(c(=O)[nH]c(=O)n4C)n3Cc3ccccc3F)CC2)cc1 do in these assays?
D1 antagonist: 2; TRHR PAM: 2; TRHR agonist: -1; D1 ag: -1; D1 PAM: 2

Results for CC(C)CC1NC(=O)N(CC(=O)Nc2cccc(Br)c2)C1=O (centres undefined) ?
D1 antagonist: -39*; TRHR PAM: 12; TRHR agonist: 0; D1 ag: -2; D1 PAM: -6

What do the screens show for `COC(=O)c1sc(C(C)(C)C)cc1CS(=O)(=O)c1ccc(Cl)cc1`?
D1 antagonist: -40*; TRHR PAM: -3; TRHR agonist: 0; D1 ag: 2; D1 PAM: -5

How did COC(=O)c1ccc(NC(=O)CSc2cn(CC(=O)N3CCCCC3)c3ccccc23)cc1 do in these assays?
D1 antagonist: -10; TRHR PAM: -4; TRHR agonist: 0; D1 ag: 13; D1 PAM: -5
